Experimental data taken from PubChem BioAssay AID1628 (Sanford-Burnham Center for Chemical Genomics, 2009).
The campaign covered roughly 190,000 compounds. About 930 (0.49%) were called active.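 The calls were made as follows: active = z-score of insulin promoter reporter brightness in nuclei below -3 at 5 µM, with at least 500 cells counted; inconclusive = wells with under 500 cells, flagged as toxic or sparse; inactive = the rest.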 Some of the results follow. Potency and affinity values are given separately.

assay: decrease of insulin promoter-GFP reporter – imaging, high-content screening, mouse beta cells (AID 1628); details: MIN6 insulin promoter GFP reporter, at 5 µM, hits give low values

z-score, active:
Cc1ccccc1NC(=O)/C(=C\c1cccs1)NC(=O)c1ccco1 -5.39
CCCCCc1cc(=O)oc2c(C(CCN3CCCC(C)C3)c3ccc(OC)cc3)c(OC)cc(OC)c12 (stereo unspecified) -3.09
COCC(C)n1c(SCC(=O)NC(=O)Nc2ccc3c(c2)OCCO3)nc2ccccc2c1=O (stereo unspecified) -4.52
Cc1cc2nc(C3CCN(Cc4nnnn4Cc4cccs4)CC3)[nH]c2cc1C -3.92
O=C(Nc1ccc(-c2csc(Nc3cccc(C(F)(F)F)c3)n2)cc1)c1cccc(C(F)(F)F)c1 -4.02
C=CCN1C(=O)C(O)(CC(=O)c2ccc(OC)cc2OC)c2cc(Br)ccc21 (stereo unspecified) -4.05
CCOc1cc(NC(=O)c2ccco2)c(OCC)cc1NC(=O)c1cc(OC)c(OC)c(OC)c1 -3.03
CCOC(=O)c1[nH]c2ccc(OC)cc2c1NS(=O)(=O)c1ccc(Cl)s1 -4.98
CCC(C)(C)n1nnnc1C(c1cccc(C#N)c1)N1CCN(c2cccc(C)c2C)CC1 (stereo unspecified) -3.1
CCOC(=O)c1ccc(NC(=O)C2(c3ccc(OC)cc3)CCCC2)cc1 -5.09
CCOC(=O)c1c2c3c(c(Cl)ccc3[nH]c1=O)C(=O)c1ccccc1-2 -3.28
COc1ccc(NC(=O)C(=O)NCc2ccncc2)c(OC)c1 -4.99
Cc1sc(-n2c(C)cc(/C=N/n3cnnc3)c2C)c(C#N)c1C -4.46
CC(C)(C)NC(=O)N1CCC(CO)(Cc2ccccc2Cl)CC1 -3.59
Cc1ccc2c(c1)C(c1ccccc1)N(C(=O)c1cc3ccccc3oc1=O)CC(=O)N2 (stereo unspecified) -4.42
COc1ccc(N2CCN(C(=O)CSc3nc4c(c(=O)n(C)c(=O)n4C)n3C(C)C)CC2)cc1 -3.09
O=C(N/N=C/c1cc(Br)ccc1O)Nc1ccccc1 -4.87
O=S(=O)(c1ccc2oc3ccc(S(=O)(=O)N4CCCCC4)cc3c2c1)N1CCCCC1 -3.18

z-score, inactive:
CN(C)c1ccc(C(=O)N/N=C/c2cc(Br)cc(Br)c2O)cc1 4.65
CCOc1ccccc1-c1c2cc(O)c(=O)cc-2oc2cc(O)c(O)cc12 8.08
Cc1ccc2nc(C)c(C(=O)O)cc2c1 3.57
O=c1oc2ccccc2c(NCc2cccc(F)c2)c1[N+](=O)[O-] 1.25
Fc1ccc(OCCOCCNCC2CCCO2)cc1 (stereo unspecified) 1.23
N#Cc1nc(N2CCOCC2)nc(N2CCOCC2)n1 3.26
COc1ccccc1OCc1nnc(SCC(=O)NCc2ccco2)n1-c1ccccc1 0.71
C/C(=N\NC(=O)c1cc(-c2ccccn2)nc2ccccc12)c1cccc([N+](=O)[O-])c1 4.2
Cc1ccccc1-c1nnc(-c2ccc(Cl)cc2)o1 3.54
Cc1ccc(-c2cn3nc(-c4ccccc4)c(-c4ccccc4)nc3n2)cc1 8.16
Cc1nc([N+](=O)[O-])c(Br)n1CC(=O)c1cccc([N+](=O)[O-])c1 2.48
CN1C(=S)N(c2cccnc2)C(=O)/C1=C\c1ccc(N(C)C)cc1 5.58
CC[n+]1c(/C=C/C=C/N(C(C)=O)c2ccccc2)sc2cc(OC)ccc21 17.2
CCOC(=O)c1nnn(-c2nonc2N)c1-c1ccc(OCC)cc1 3.82
Cc1ccnc(N2C(=O)c3cccc4c([N+](=O)[O-])ccc(c34)C2=O)c1 3.14
COC(=O)c1cc2occc2n1Cc1c(F)cccc1Cl 3.08
Cc1c(N=C2N=C(NC(=O)c3cccs3)c3ccccc32)c(=O)n(-c2ccccc2)n1C 6.23
Cc1ccc(C)c(NC(=O)C(C)CC2COCCO2)c1 (stereo unspecified) 3.45
CC(=O)C(=Cc1cn(-c2ccccc2)nc1-c1ccccc1)C(C)=O 3.2
CN(/C(=N\S(=O)(=O)c1ccccc1)c1ccccc1)c1ccc(O)cc1 1.42
NS(=O)(=O)c1ccc(NC=C2C(=O)OC3(CCCCC3)OC2=O)cc1 3.78
CCOC(=O)/C(=C\C=C1/Sc2cc(OCC)c(OCC)cc2N1CC)C(C)=O 16.7
CC(C)(CO)C(O)C(=O)NCCC#N (stereo unspecified) -1.31
COc1ccc2c(OC)c3ccoc3nc2c1OC -0.53
CCCN1C=CC(=CC=C(C#N)C#N)C=C1 4.99
C=CCNC(=O)C1CC2Cn3c(nc4cc5ccccc5cc43)C2N1C (stereo unspecified) 4.44
O=[N+]([O-])c1ccc(-c2ccc(/C=N/Nc3nc(N4CCCCC4)nc(N4CCCCC4)n3)o2)cc1 5.14
Cc1ccccc1C(=O)N1CCc2ccccc2C1 3.99
Cc1ccccc1N1C(=O)CC(c2c[nH]c3ccccc23)C1=O (stereo unspecified) 3.5
CCOC(=O)N1CCC(NC(=O)c2cc(C(=O)Nc3ccc(OC)c(OC)c3)ccc2CO)CC1 3.42
Cc1ccc(N2C(=O)c3cccc4c(N5CCN(C)CC5)ccc(c34)C2=O)c2cccnc12 5.89
CCc1ccccc1NC1=CC(=O)CC(C)(C)C1 1.6
CC(O)c1nc2ccccc2n1CCOc1ccccc1 (stereo unspecified) 1.64
